Measurements from PubChem BioAssay (NCATS).
Records with an inconclusive call do not appear. Activity calls are given as the source filed them. Unless noted, the call rests on the fitted dose curve.

What was measured:
[1] = molecular target: Tyrosine-protein phosphatase non-receptor type substrate 1 (Homo sapiens) + Leukocyte surface antigen CD47 (Homo sapiens) (UniProt P78324+Q08722); experiment: CD47-SIRPalpha protein protein interaction - Alpha assay qHTS validation (AID 1347059; active means well fitted curve in the direction sought with a large enough effect; an effect the other way counts as inactive or inconclusive;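 further: bead proximity luminescence from CD47 binding SIRPalpha after compound preincubation with SIRPalpha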)
Summary of the method: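 Binding is measured by AlphaScreen proximity: Ni-NTA acceptor beads capture His-CD47, streptavidin donor beads capture biotin-SIRPalpha. Each of three additions (SIRPalpha with compound, CD47, beads) incubates 30 min at room temperature protected from light.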

[2] = molecular target: Parathyroid hormone/parathyroid hormone-related peptide receptor (Homo sapiens) (UniProt Q03431); experiment: qHTS for PTHR1 Agonists: Optimization Screen against the NCGC LOPAC library (AID 1347079; active means well fitted curve in the direction sought with a large enough effect; an effect the other way counts as inactive or inconclusive;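 further: GloSensor cAMP luminescence in HEK-293 GP2 cells expressing human PTHR1 with IBMX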)
Summary of the method: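 Agonist readout: GloSensor cAMP luminescence, read after 15 min at room temperature. HEK-293-derived GP2 line carries PTHR1; compounds tested as a titration for 1 hr at 37C in presence of IBMX. M-PTH (1-15) served as control.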

[3] = qHTS for Inhibitors of the Functional Ribonucleoprotein Complex (vRNP) of Lassa (LASV) Arenavirus: LASV Primary Screen - GLuc reporter signal (AID 1347082; calls by dose curve; tested in HEK293 reporter line; further: series mostly up to about 57 µM; nearly all actives have a fitted effect of over 60% in size)
[4] = qHTS for Inhibitors of the Functional Ribonucleoprotein Complex (vRNP) of Lassa (LASV) Arenavirus: Viability assay - alamar blue signal for LASV Primary Screen (AID 1347083; calls by dose curve; tested in HEK293 reporter line; further: series mostly up to about 57 µM; nearly all actives have a fitted effect of over 80% in size)
[5] = qHTS for Inhibitors of the Functional Ribonucleoprotein Complex (vRNP) of Lymphocytic Choriomeningitis Arenaviruses (LCMV): Viability assay - alamar blue signal for LCMV Primary Screen (AID 1347085; calls by dose curve; tested in HEK293 reporter line; further: series mostly up to about 57 µM; nearly all actives have a fitted effect of over 80% in size)
[6] = molecular target: Nucleoprotein (Lymphocytic choriomeningitis virus (strain Armstrong)) (UniProt P09992); experiment: qHTS for Inhibitors of the Functional Ribonucleoprotein Complex (vRNP) of Lymphocytic Choriomeningitis Arenaviruses (LCMV): LCMV Primary Screen - GLuc reporter signal (AID 1347086); further: series mostly up to about 57 µM; nearly all actives have a fitted effect of over 70% in size
[7] = qHTS of pediatric cancer cell lines to identify multiple opportunities for drug repurposing: Primary screen for TC32 cells (AID 1347089; active means well fitted curve in the direction sought with a large enough effect; an effect the other way counts as inactive or inconclusive; further: nearly all actives have a fitted effect of over 60% in size)
Summary of the method: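 Measured quantity: luminescence from CellTiter-Glo, reflecting metabolically active TC32 cells following 48 h of compound. Curves came straight from multi-point titrations, with 8 or 11 points in primary and 11 in confirmatory screening.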

[8] = qHTS of pediatric cancer cell lines to identify multiple opportunities for drug repurposing: Primary screen for DAOY cells (AID 1347090; active means well fitted curve in the direction sought with a large enough effect; an effect the other way counts as inactive or inconclusive; further: series mostly up to about 46 µM; nearly all actives have a fitted effect of over 55% in size)
Summary of the method: (§1)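 Cell viability, CellTiter-Glo luminescence; 500-1,000 cells/well, 8- or 11-point titration, 48 h compound exposure at 37 degrees C, 5% CO2. Controls: DMSO neutral, bortezomib 2.3 µM final as positive.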

[9] = qHTS of pediatric cancer cell lines to identify multiple opportunities for drug repurposing: Primary screen for SJ-GBM2 cells (AID 1347091; active means well fitted curve in the direction sought with a large enough effect; an effect the other way counts as inactive or inconclusive)
Summary of the method: as §1

[10] = qHTS of pediatric cancer cell lines to identify multiple opportunities for drug repurposing: Primary screen for A673 cells (AID 1347092; active means well fitted curve in the direction sought with a large enough effect; an effect the other way counts as inactive or inconclusive; further: nearly all actives have a fitted effect of over 45% in size)
Summary of the method: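 Cells are plated, rested 5 h, dosed by pintool, incubated 48 h, then lysed with CellTiter-Glo and read by luminescence. DMSO is the neutral control; bortezomib at 2.3 uM final is the positive control.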

Measured: Potency

Chain of Nucleoprotein (Lymphocytic choriomeningitis virus (strain Armstrong)) (P09992 whole entry, looked up): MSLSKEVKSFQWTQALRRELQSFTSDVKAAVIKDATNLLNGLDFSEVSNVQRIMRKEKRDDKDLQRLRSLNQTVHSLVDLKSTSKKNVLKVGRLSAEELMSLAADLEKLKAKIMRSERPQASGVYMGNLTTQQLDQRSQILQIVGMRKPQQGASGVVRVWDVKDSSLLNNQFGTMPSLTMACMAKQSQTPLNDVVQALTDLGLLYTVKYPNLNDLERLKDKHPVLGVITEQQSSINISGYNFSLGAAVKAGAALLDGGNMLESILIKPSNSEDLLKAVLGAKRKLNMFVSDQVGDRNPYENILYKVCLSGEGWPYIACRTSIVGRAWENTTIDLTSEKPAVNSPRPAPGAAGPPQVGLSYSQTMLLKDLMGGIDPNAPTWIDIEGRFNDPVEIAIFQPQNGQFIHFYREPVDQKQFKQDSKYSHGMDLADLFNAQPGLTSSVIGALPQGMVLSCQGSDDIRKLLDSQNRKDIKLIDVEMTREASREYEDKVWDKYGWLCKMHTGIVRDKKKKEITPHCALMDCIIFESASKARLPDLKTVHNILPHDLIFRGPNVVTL
Chain of Parathyroid hormone/parathyroid hormone-related peptide receptor (Homo sapiens) (Q03431 whole entry, looked up): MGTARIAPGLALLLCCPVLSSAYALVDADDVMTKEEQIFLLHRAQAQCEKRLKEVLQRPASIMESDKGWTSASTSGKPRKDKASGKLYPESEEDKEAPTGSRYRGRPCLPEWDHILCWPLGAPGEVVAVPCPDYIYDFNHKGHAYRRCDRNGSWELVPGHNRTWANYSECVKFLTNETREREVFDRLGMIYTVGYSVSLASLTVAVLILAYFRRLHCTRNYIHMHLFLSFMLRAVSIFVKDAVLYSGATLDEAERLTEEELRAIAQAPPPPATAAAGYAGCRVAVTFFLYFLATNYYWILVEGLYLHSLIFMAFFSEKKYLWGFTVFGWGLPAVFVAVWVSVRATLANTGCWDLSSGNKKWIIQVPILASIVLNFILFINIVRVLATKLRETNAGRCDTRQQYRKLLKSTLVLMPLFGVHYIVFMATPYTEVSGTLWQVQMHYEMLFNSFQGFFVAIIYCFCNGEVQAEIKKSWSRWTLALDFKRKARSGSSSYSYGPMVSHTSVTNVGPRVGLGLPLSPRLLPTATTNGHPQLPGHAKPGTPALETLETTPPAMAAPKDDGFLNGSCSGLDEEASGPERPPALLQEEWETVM
Chain of Tyrosine-protein phosphatase non-receptor type substrate 1 (Homo sapiens) + Leukocyte surface antigen CD47 (Homo sapiens) (P78324 whole entry, looked up): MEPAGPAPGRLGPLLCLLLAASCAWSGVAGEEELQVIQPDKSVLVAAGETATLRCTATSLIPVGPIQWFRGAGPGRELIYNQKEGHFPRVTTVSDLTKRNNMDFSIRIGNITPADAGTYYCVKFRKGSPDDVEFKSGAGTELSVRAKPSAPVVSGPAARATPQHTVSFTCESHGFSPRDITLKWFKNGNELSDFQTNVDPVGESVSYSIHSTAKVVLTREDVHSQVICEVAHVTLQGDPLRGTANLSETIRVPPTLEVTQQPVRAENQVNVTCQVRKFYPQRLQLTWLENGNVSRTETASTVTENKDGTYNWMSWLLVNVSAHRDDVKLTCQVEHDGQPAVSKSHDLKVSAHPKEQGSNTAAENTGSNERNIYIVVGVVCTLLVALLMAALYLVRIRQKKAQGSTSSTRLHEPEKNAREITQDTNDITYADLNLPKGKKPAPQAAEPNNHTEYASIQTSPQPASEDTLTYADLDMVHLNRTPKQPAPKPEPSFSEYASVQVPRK
Chain of Tyrosine-protein phosphatase non-receptor type substrate 1 (Homo sapiens) + Leukocyte surface antigen CD47 (Homo sapiens) (Q08722 whole entry, looked up): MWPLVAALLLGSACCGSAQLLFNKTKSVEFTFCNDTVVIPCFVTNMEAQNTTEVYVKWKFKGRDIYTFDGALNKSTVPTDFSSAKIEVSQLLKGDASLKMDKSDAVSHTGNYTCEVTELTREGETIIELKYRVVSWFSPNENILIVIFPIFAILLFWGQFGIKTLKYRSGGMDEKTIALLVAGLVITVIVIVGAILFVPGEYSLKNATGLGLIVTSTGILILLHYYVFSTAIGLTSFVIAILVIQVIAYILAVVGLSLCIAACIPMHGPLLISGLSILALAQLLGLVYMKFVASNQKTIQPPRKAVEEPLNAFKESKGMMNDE

O=c1[nH]oc2c1CCNC2
inactive: all assays above

Cc1cc2c(cc1CC(=O)c1sccc1S(=O)(=O)Nc1onc(C)c1Cl)OCO2
inactive: [3] | [4] | [5] | [6]

O=C(O)CCCC[C@@H]1SC[C@@H]2NC(=O)N[C@@H]21
inactive: [3] | [4] | [5] | [6]

CCCCC/C=C\C/C=C\C/C=C\C/C=C\CCCC(=O)NCC(=O)O
not listed: [1] | [9]
inactive: all other assays above

O=C(O)Cc1cn(-c2ccccc2)nc1-c1ccc(Cl)cc1
inactive: [3] | [4] | [5] | [6]

Cc1c(C(=O)O)c(O)cc2c1C(=O)c1c(O)c([C@@H]3O[C@H](CO)[C@@H](O)[C@H](O)[C@H]3O)c(O)c(O)c1C2=O
inactive: [3] | [4] | [5] | [6]

CC(=O)SCC(CC(=O)c1ccc(C)cc1)C(=O)O (stereo not drawn)
inactive: [3] | [4] | [5] | [6]

COCCCN1CCC(NC(=O)c2cc(Cl)c(N)c3c2OCC3)CC1
inactive: [3] | [4] | [5] | [6]

CCN[C@H]1CN(CCCOC)S(=O)(=O)c2sc(S(N)(=O)=O)cc21
inactive: [3] | [4] | [5] | [6]

CC(=O)CC/C=C(\C)CC/C=C(\C)CC/C=C(\C)CCC=C(C)C
inactive: [3] | [4] | [5] | [6]

CC(=O)OCC[N+](C)(C)C
inactive: [3] | [4] | [5] | [6]

NC(=O)NC1NC(=O)NC1=O (stereo not drawn)
inactive: [3] | [4] | [5] | [6]

O=C(CN1CCNCC1)NC1CCCCC1
inactive: [3] | [4] | [5] | [6]

NC(=O)c1cccnc1
inactive: [3] | [4] | [5] | [6]

C[C@H](CS)C(=O)N1CCC[C@H]1C(=O)O
inactive: [3] | [4] | [5] | [6]

CCOC(=O)NNc1ccc(N(CC)CC(C)O)nn1 (stereo not drawn)
inactive: [3] | [4] | [5] | [6]

COc1cccc(OC)c1C(=O)N[C@@H]1C(=O)N2[C@@H]1SC(C)(C)[C@@H]2C(=O)O
inactive: [3] | [4] | [5] | [6]

CC(C)C(=O)c1c(C(C)C)nn2ccccc12
inactive: [3] | [4] | [5] | [6]

NCCc1ccn[nH]1
inactive: [3] | [4] | [5] | [6]

NCC(=O)CCC(=O)O
inactive: [3] | [4] | [5] | [6]

CC(O)CCCCn1c(=O)c2c(ncn2C)n(C)c1=O (stereo not drawn)
inactive: [3] | [4] | [5] | [6]

Cc1[nH]cnc1-c1ccc(Cl)cc1
inactive: [3] | [4] | [5] | [6]

O=C(O)CCc1nc2ccccc2[nH]1
inactive: [3] | [4] | [5] | [6]

O=c1c(-c2ccc(O)cc2)coc2cc(O)cc(O)c12
inactive: [3] | [4] | [5] | [6]

O=C(O)COc1nn(Cc2ccccc2)c2ccccc12
inactive: [3] | [4] | [5] | [6]

O=C(O)c1cccnc1
inactive: [3] | [4] | [5] | [6]

CC(C)COC(=O)c1ccc(N)cc1
inactive: [3] | [4] | [5] | [6]

Cc1c(I)c(=O)n(-c2ccccc2)n1C
inactive: [3] | [4] | [5] | [6]

C[C@@H](CN1CC(=O)NC(=O)C1)N1CC(=O)NC(=O)C1
inactive: [3] | [4] | [5] | [6]

Cc1ccnc(NS(=O)(=O)c2ccc(N)cc2)n1
inactive: [3] | [4] | [5] | [6]

Cc1c(Nc2ncccc2C(=O)O)cccc1C(F)(F)F
inactive: [3] | [4] | [5] | [6]

NCCCNCCSP(=O)(O)O
inactive: [3] | [4] | [5] | [6]

CCOC(=O)C(O)c1ccccc1 (stereo not drawn)
inactive: [3] | [4] | [5] | [6]

O=C(NCC(O)CO)c1c(I)c(C(=O)NCC(O)CO)c(I)c(N(CCO)C(=O)CO)c1I (stereo not drawn)
inactive: [3] | [4] | [5] | [6]

COc1ccc2[nH]cc(CCNC(C)=O)c2c1
inactive: [3] | [4] | [5] | [6]

CC(=O)N[C@@H](CCC(=O)O)C(=O)O
inactive: [3] | [4] | [5] | [6]

CCCCCCCCCCCCCCCCN
inactive: [3] | [4] | [5] | [6]

CCO/C([O-])=N/c1c[n+](N2CCOCC2)no1
inactive: [3] | [4] | [5] | [6]

c1ccc(-c2nc[nH]c2-c2ccccc2)cc1
inactive: [3] | [4] | [5] | [6]

CC(C)c1ccc2oc3nc(N)c(C(=O)O)cc3c(=O)c2c1
inactive: [3] | [4] | [5] | [6]

O=C(O)Cc1cccc2ccccc12
inactive: [3] | [4] | [5] | [6]

CO[C@@]1(NC(=O)CSC[C@@H](N)C(=O)O)C(=O)N2C(C(=O)O)=C(CSc3nnnn3C)CS[C@@H]21
inactive: [3] | [4] | [5] | [6]
